Compound activity (PubChem)
Only some compounds are listed: those with a hit (about 12% of all), similar ones and a draw of the others.
HP1b chromo inh – blocks HP1-beta chromodomain binding to methylated histone tails; P83916; AlphaScreen HP1-beta / biotin-H3K9me3 peptide binding; Potency, µM (series often up to 114 µM), inactives show at the highest dose activity change, negative = inhibition, actives largely listed as inhibitors; actives 0.56% (n = 390,000); AID 540317; note: nearly all actives have a fitted effect of over 70% in size
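HP1-beta protein (50 nM final) preincubated 30 min at room temperature with biotinylated H3(1-18)K9me3 peptide (50 nM) in PBS pH 7.4, 0.01% Tween-20, then compound added for 30 min. AlphaScreen streptavidin donor/nickel chelate acceptor beads (10 ug/mL final), 30 min dark, luminescence read.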
JMJD2A Tudor – blocks the human JMJD2A Tudor domain. AlphaScreen JMJD2A-Tudor / H3K4me3 peptide binding. Potency, µM (top dose mostly 114 µM), for inactives: top-dose activity change, negative = inhibition, actives largely listed as inhibitors. O75164. AID 504339. actives 4.4% (n = 390,000); note: % is set by controls: 0 for no effect and ±100 for the full control effect; nearly all actives have a fitted effect of over 50% in size
Sfp inh – inhibitors of Bacillus subtilis Sfp phosphopantetheinyl transferase; Q9F4F7; Biochemical Sfp PPTase activity, qHTS; Potency, µM, inactives show largest response in the series, negative = inhibition, hits mostly inhibitors; actives 3.5% (n = 310,000);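 note: the enzyme is Sfp with the accession as filed and its product quenches rhodamine fluorescence; 0% = enzyme reaction without inhibitor and -100% = no enzyme wells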
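Sfp 15 nM + cpd, 15 min RT; start w/ rhodamine-CoA 5 uM, BHQ-2-YbbR 12.5 uM (final); 50 mM Hepes pH 7.6, 10 mM MgCl2, 0.01% NP-40, 0.01% BSA; read 525/598 nm at 0 and 30 min.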
G9a block – inhibitors of human histone lysine methyltransferase G9a; G9a H3K9 monomethylation, AlphaScreen, 2 h; Q96KQ7; Potency, µM (series often up to 102 µM), inactives show at the top dose activity, negative = inhibition, usual class: inhibitors; actives 8.8% (n = 350,000); note: % is set by controls: 0 for no effect and ±100 for the full control effect; nearly all actives have a fitted effect of over 75% in size
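Using a bead-based AlphaScreen, monomethylated H3K9 product from 2 h room-temperature reactions (G9a 20 nM, peptide 500 nM, SAM 20 uM) was detected with 0.5 ug/mL rabbit anti-H3K9me1 antibody.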
BAZ2B inh – BAZ2B (human) inhibition; Q9UIF8; AlphaScreen BAZ2B-H3K14Ac peptide displacement; Potency, µM (series often up to 114 µM), for the others: at the top dose activity change, negative = inhibition, actives largely listed as inhibitors; actives 4.4% (n = 360,000); AID 504333; note: % is set by controls: 0 for no effect and ±100 for the full control effect; nearly all actives have a fitted effect of over 60% in size
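AlphaScreen displacement: compounds (up to 110uM) incubated 30 min at room temperature with a preformed 50 nM BAZ2B/50 nM biotinylated H3K14Ac peptide complex in PBS pH 7.4 with Tween-20. Donor and acceptor beads at 10 ug/mL final added, 20 min light-protected before reading.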
L3MBTL1 block – inhibitors of human L3MBTL1 | Q9Y468 | AlphaScreen L3MBTL1–H3K9me1 peptide binding | Potency, µM (top dose mostly 57.1 µM), for inactives: top-dose activity, negative = inhibition, most hits filed as inhibitors | actives 0.66% (n = 230,000) | AID 485360; note: % is set by controls: 0 for no effect and ±100 for the full control effect; nearly all actives have a fitted effect of over 60% in size
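AlphaScreen proximity signal between nickel-chelate acceptor and streptavidin donor beads (final 10 ug/mL) reports binding of 50 nM L3MBTL1 to 75 nM biotin-H3 K9me1 peptide; complex incubated with compounds 30 min at room temperature; cefsulodin titration as control.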
The depositor's hits bear a star; ? = inconclusive; · = not tested or not shown; [ ] = remark or other dose. Calls come from the whole dose curve; as a rule, active = well fitted curve in the direction sought with a large enough effect; inconclusive = small, poorly fitted or top-dose-only effect, or another doubt; inactive = no such curve, though single readings can be large; an effect the other way counts as inactive or inconclusive. Potency is the fitted concentration of half-maximal effect.

SMILES	HP1b chromo inh	JMJD2A Tudor	Sfp inh	G9a block	BAZ2B inh	L3MBTL1 block
c1ncc(-c2ccc3c(c2)OCO3)c(NCCc2cnc[nH]2)n1	·	·	-16%	·	·	·
COc1cccc(-c2cc(=O)c3cc(NC(=O)c4ccccc4)ccc3[nH]2)c1	18%	-24%	11%	10%	0%	2%
CCC(=O)c1ccc(OCC(=O)Nc2cc(S(=O)(=O)N3CCCCC3)ccc2N2CCN(CC)CC2)cc1	-9%	-31%	·	10µM*	-35%	-5%
C#CCOc1c(Br)cc(/C=C2/C(=O)ON=C2C)cc1OCC	13%	-13%	-68%	45µM*	?	·
COc1cc(-c2nc(-c3ccccc3)c(-c3ccc(Br)cc3)[nH]2)cc(OC)c1O	?	45µM*	·	10µM*	28µM*	·
CC(C)CCn1c(=O)c2sccc2n2c(CCCC(=O)Nc3ccc(F)c(Cl)c3)nnc12	29%	?	·	-32%[59 µM]	?	·
O=C(COc1ccccc1Cl)N(Cc1cccc(F)c1)C1CCS(=O)(=O)C1 (configuration not stated)	7%	-16%	·	0%[59 µM]	-2%	·
C/C=C(\C)C(=O)C[Si](C)(C)c1ccccc1	·	·	-14%	·	·	·
CCCN(CCC)C(=O)Cn1c(=O)c2sccc2n2c(=S)sc(-c3ccccc3)c12	-6%	-13%	-6%	?	-12%	-2%
CCc1nnc(NC(=O)c2ccc(NC(=O)C(C)C)cc2)s1	24%	-8%	6%	56µM*	-16%	-14%
Cc1cccc(C(=O)NNS(=O)(=O)c2ccccc2[N+](=O)[O-])c1	8%	?	6%	?	-7%	-8%
CCOC(=O)c1c(-c2ccc(C)cc2)csc1NC(=O)C1CCCO1 (configuration not stated)	66%	26%	-14%	-1%[59 µM]	5%	11%
COc1ccc(-c2cc(-c3n[nH]c(=S)n3-c3cccc4ccccc34)[nH]n2)cc1	?	?	1%	35µM*	?	?
O=C(COc1ccc2oc3c(c2c1)CCCC3)Nc1ccc(Cl)cc1	21%	-6%	·	-1%[59 µM]	0%	·
Cc1sc2ncnc(Sc3ccccc3C(=O)Nc3ccccc3Cl)c2c1C	40%	7%	?	3.5µM*	-10%	2%
Cc1nc2ccc(Cl)cc2nc(C)/c1=N\O	34%	-13%	1%	28µM*	-1%	-4%
O=C(Nc1ccc(Br)cn1)c1cccc(-c2cc3ccccc3oc2=O)c1	-2%	-30%	-14%	25µM*	?	-8%
COc1cccc(-c2ccc3ncnc(NCc4cccc(F)c4)c3c2)c1	·	·	·	8%[12.7 µM]	-20%	7%
COc1ccc(CN(Cc2ccco2)c2cnc(S(C)(=O)=O)nc2C(=O)Nc2ccc(F)cc2)cc1	20%	-28%	·	?	-23%	·
CC(C)(C)n1[nH]c2c3c(ccc2c1=O)C(=O)c1ccccc1C3=O	18%	-21%	15%	?	-10%	·
O=C(CSc1nnc(-c2ccco2)n1Cc1ccccc1)OC1CCCCC1	2%	-23%[57.1 µM]	-8%	50µM*	?	-6%
Cc1cccc(-n2ncc3c(Nc4ccc(Oc5ccc(Cl)cc5)cc4)ncnc32)c1	37%	-10%	·	1%[59 µM]	2%	·
COC(=O)c1ccc(C2/C(=C(/O)c3ccc(Cl)cc3)C(=O)C(=O)N2C2CCS(=O)(=O)C2)cc1 (configuration not stated)	-16%	89µM*	1%	45µM*	?	·
C#CCOCCOCCOCCNc1nc(N2CCN(C(=O)[C@H](CCC(=O)O)n3cc(C(N)Cc4ccc(O)cc4)nn3)CC2)nc(N2CCN(C(=O)[C@H](CCC(=O)O)n3cc(C(N)Cc4ccc(O)cc4)nn3)CC2)n1 (some centres not stated)	32%	50µM*	-7%	?	50µM*	-15%
CCC(=O)Nc1c2c(nn1-c1ccccc1)CSC2	40%	-1%	13%	8%	-12%[57.1 µM]	·
SMILES	HP1b chromo inh	JMJD2A Tudor	Sfp inh	G9a block	BAZ2B inh	L3MBTL1 block
CCOc1ccc(C(=O)c2cn(CC(=O)Nc3cccc(OC)c3)c3cc4c(cc3c2=O)OCCO4)cc1	40%	-29%	·	17%[59 µM]	1%	·
COc1ccc(Br)cc1CNC(=O)c1nn(-c2ccc(C)cc2)c(=O)c2c1c1ccccc1n2C	7%	-12%	·	-3%[59 µM]	·	·
Nc1ccc(Br)c2cccnc12	17%	-29%	-25%	32µM*	-33%	-20%
COCCCNC(=O)C(=O)C1C(=O)Nc2ccccc21 (configuration not stated)	3%	-29%	11%	40µM*	-35%	-1%
CN(CCCC(=O)Nc1ccc(OC(F)F)cc1)S(=O)(=O)c1ccc(F)cc1	22%	1%	-3%	45µM*	-7%	·
O=C(Nc1ccc(Cl)cc1)C1CCCN(S(=O)(=O)c2ccc3[nH]c(=O)ccc3c2)C1 (configuration not stated)	77%	-4%	·	8%[59 µM]	4%	·
COc1cc(F)cc(F)c1[S+](=O)([O-])N1CCN([S+](=O)([O-])c2ccc3c(c2)OCCO3)CC1	·	-2%	·	·	·	·
Cc1nc2nc(C)c(NS(=O)(=O)c3ccc(F)cc3)c(=O)n2[nH]1	34%	3%	·	-1%[59 µM]	-11%	·
CC(C)(C)Cc1nnc(NC(=O)CN2C(=O)c3ccccc3C2=O)s1	?	-1%	?	35µM*	-26%	2%
O=C(CCCn1c(=O)c2ccccc2n(Cc2cccc(Cl)c2)c1=O)NCCc1ccc(Cl)cc1	26%	-13%	·	-4%[59 µM]	2%	·
O=C(N/N=C/c1ccc(C(=O)O)cc1)C1=NNC(c2ccccc2)(c2ccccc2)C1	35%	79µM*	-11%	0%	?	6%
COC(=O)[C@H](Cc1ccccc1)NC(=O)O[C@@H]1C(=O)c2ccc(OC)cc2O[C@H]1c1ccc2c(c1)OCO2	·	·	-7%	·	·	·
CCOC(=O)c1c(/N=C/c2cc([N+](=O)[O-])ccc2O)sc(C)c1C	30%	-10%	40µM*	?	?	-2%
S=C(c1ccc(-c2ccc(Cl)c(Cl)c2)o1)N1CCOCC1	?	35µM*	16µM*	?	11µM*	?
COC(=O)c1sccc1S(=O)(=O)N(CC(=O)NCc1ccccc1)c1ccc(C)c(C)c1	23%	-8%	·	23%[59 µM]	-2%	·
CCC(Sc1ccc(C(=O)O)cc1)C(=O)O (configuration not stated)	32%	-12%	23%	0%[59 µM]	-4%	-6%
COC(=O)c1cccc(Nc2c(-c3ccc(O)c(OC)c3)nc3nc[nH]n23)c1	?	-33%	·	?	-23%	·
CNC(=O)C1CCC(Cn2c(=O)c3sccc3n(CC(=O)NCc3ccccc3)c2=O)CC1 (configuration not stated)	69%	9%	·	13%[59 µM]	4%	·
Oc1c(C(c2ccccc2)N2CCC3(CC2)OCCO3)sc2nc(-c3ccco3)nn12 (configuration not stated)	6%	-19%	·	-2%[59 µM]	-20%	·
Cc1sc2nc(CSC(C)C(=O)Nc3ccccn3)[nH]c(=O)c2c1C (configuration not stated)	19%	-8%	·	7.9µM*	7%	-1%
